About 8,800 targets were measured; listed, in parts, are those with a hit and a random draw of the rest. About 0.5% of all pairs of compound and target were hits. A number with no mark means an inactive call.
Tests used:
Test in all cases: log2 fold change, soluble protein after heating vs DMSO (PISA); higher = thermal stabilisation; K562 lysate, 10 uM; active = over 0.2 and 3.5 SD of the protein, either way, in both replicates (recomputed)
[1] = compound: C1=CC=C(C=C1)[C@H](COC2=CC3=C(C=C2)NC(=O)N3)NC(=O)C4=CC=CN(C4=O)CC5=CC(=C(C=C5)F)F
Summary of the method: (§1)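 To prepare the extract, K562 pellets were dounce-homogenised in PBS pH 7.4 with 1 mM MgCl2, giving crude material at 1 mg/mL protein. This was treated with 10 μM compound for 30 min, then heated in aliquots for 3 min over 48°C-58°C before pooling and addition of NP-40 to 0.5% at 4°C. Centrifugation at 21,000xg for 90 min left soluble protein in the supernatant, which TMTpro 16plex LC-MS/MS quantified with equalised channel sums. Results are log-two fold changes in thermal stability compared with solvent controls, from duplicates.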

[2] = compound: CC1=C(SC2=C1C(=N[C@H](C3=NN=C(N32)C)CC(=O)N)C4=CC=C(C=C4)Cl)C
Summary of the method: as §1

[3] = compound: CC1=C2C(=CC=C1)N=C(N(C2=O)C3=CC=CC=C3C)CN4C=NC5=C(N=CN=C54)N
Summary of the method: as §1

[4] = compound: Cc1sc2c(c1C)C(c1ccc(Cl)cc1)=N[C@@H](CC(=O)OC(C)(C)C)c1nnc(C)n1-2
Summary of the method: as §1

[5] = compound: c1ccc([C@@H]2C[C@H]2NC2CCNCC2)cc1
Summary of the method: as §1

Chain of UniProt Q9P0P0 (Q9P0P0 whole entry, looked up): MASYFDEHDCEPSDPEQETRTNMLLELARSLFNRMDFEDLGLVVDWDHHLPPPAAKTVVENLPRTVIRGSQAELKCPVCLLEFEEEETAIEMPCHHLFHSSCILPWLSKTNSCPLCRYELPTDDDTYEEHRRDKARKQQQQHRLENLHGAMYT
Chain of UniProt Q8WWV3 (Q8WWV3 whole entry, looked up): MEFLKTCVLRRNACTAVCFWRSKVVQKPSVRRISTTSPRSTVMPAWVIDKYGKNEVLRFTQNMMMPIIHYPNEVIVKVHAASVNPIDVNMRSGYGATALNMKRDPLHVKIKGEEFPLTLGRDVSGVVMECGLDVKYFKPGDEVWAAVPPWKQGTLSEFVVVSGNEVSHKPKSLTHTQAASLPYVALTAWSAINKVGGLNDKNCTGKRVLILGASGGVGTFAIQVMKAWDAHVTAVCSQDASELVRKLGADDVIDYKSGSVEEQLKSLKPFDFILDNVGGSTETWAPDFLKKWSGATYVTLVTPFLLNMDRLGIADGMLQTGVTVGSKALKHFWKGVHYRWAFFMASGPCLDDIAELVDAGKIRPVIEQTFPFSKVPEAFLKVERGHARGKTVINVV
Chain of UniProt Q8IYW5 (Q8IYW5 whole entry, looked up): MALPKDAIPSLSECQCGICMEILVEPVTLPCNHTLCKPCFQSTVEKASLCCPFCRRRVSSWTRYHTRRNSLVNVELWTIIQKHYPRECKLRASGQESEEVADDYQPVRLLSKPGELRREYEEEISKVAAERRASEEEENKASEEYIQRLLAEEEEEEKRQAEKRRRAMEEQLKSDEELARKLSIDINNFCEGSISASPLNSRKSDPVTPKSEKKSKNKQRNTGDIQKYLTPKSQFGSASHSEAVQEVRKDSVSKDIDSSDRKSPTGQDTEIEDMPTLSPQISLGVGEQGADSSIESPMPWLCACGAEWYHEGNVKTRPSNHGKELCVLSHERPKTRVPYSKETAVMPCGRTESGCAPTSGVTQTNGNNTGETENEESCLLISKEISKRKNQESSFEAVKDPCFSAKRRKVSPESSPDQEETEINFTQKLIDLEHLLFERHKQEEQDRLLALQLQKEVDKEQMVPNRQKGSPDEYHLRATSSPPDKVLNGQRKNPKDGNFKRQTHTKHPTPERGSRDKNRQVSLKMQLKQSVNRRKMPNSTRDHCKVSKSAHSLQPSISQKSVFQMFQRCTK
Chain of UniProt Q9H7N4 (Q9H7N4 whole entry, looked up): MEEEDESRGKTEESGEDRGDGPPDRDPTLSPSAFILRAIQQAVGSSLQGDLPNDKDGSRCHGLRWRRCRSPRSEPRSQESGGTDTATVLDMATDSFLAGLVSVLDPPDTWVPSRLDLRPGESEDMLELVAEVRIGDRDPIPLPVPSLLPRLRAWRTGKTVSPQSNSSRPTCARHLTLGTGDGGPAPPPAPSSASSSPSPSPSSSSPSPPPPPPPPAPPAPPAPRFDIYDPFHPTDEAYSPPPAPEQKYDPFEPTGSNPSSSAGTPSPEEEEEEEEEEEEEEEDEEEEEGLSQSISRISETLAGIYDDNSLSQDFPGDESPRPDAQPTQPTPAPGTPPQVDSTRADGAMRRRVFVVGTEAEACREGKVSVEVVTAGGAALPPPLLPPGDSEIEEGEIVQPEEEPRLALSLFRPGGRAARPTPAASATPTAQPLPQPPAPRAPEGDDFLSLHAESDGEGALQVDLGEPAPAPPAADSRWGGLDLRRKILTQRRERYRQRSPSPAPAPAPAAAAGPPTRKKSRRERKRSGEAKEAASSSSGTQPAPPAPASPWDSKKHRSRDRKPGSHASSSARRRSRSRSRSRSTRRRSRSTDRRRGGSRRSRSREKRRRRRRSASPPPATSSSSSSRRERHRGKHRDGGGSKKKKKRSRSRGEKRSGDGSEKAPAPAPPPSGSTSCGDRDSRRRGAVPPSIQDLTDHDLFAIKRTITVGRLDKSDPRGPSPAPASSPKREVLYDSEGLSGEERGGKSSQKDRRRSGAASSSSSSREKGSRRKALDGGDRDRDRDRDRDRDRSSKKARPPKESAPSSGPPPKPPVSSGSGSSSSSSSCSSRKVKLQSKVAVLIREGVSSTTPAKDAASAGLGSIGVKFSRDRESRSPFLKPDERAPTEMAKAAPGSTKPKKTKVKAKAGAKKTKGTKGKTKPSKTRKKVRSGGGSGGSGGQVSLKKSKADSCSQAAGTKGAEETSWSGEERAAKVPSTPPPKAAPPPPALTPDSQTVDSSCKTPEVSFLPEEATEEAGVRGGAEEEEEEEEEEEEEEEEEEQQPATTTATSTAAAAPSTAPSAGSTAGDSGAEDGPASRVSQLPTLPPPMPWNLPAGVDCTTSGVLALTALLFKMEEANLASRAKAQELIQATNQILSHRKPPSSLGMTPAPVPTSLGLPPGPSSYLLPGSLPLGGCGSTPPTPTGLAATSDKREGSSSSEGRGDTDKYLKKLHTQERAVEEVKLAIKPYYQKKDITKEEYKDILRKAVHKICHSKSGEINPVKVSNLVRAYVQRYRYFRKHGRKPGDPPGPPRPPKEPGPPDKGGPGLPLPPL
Chain of UniProt Q6GYQ0 (Q6GYQ0 whole entry, looked up): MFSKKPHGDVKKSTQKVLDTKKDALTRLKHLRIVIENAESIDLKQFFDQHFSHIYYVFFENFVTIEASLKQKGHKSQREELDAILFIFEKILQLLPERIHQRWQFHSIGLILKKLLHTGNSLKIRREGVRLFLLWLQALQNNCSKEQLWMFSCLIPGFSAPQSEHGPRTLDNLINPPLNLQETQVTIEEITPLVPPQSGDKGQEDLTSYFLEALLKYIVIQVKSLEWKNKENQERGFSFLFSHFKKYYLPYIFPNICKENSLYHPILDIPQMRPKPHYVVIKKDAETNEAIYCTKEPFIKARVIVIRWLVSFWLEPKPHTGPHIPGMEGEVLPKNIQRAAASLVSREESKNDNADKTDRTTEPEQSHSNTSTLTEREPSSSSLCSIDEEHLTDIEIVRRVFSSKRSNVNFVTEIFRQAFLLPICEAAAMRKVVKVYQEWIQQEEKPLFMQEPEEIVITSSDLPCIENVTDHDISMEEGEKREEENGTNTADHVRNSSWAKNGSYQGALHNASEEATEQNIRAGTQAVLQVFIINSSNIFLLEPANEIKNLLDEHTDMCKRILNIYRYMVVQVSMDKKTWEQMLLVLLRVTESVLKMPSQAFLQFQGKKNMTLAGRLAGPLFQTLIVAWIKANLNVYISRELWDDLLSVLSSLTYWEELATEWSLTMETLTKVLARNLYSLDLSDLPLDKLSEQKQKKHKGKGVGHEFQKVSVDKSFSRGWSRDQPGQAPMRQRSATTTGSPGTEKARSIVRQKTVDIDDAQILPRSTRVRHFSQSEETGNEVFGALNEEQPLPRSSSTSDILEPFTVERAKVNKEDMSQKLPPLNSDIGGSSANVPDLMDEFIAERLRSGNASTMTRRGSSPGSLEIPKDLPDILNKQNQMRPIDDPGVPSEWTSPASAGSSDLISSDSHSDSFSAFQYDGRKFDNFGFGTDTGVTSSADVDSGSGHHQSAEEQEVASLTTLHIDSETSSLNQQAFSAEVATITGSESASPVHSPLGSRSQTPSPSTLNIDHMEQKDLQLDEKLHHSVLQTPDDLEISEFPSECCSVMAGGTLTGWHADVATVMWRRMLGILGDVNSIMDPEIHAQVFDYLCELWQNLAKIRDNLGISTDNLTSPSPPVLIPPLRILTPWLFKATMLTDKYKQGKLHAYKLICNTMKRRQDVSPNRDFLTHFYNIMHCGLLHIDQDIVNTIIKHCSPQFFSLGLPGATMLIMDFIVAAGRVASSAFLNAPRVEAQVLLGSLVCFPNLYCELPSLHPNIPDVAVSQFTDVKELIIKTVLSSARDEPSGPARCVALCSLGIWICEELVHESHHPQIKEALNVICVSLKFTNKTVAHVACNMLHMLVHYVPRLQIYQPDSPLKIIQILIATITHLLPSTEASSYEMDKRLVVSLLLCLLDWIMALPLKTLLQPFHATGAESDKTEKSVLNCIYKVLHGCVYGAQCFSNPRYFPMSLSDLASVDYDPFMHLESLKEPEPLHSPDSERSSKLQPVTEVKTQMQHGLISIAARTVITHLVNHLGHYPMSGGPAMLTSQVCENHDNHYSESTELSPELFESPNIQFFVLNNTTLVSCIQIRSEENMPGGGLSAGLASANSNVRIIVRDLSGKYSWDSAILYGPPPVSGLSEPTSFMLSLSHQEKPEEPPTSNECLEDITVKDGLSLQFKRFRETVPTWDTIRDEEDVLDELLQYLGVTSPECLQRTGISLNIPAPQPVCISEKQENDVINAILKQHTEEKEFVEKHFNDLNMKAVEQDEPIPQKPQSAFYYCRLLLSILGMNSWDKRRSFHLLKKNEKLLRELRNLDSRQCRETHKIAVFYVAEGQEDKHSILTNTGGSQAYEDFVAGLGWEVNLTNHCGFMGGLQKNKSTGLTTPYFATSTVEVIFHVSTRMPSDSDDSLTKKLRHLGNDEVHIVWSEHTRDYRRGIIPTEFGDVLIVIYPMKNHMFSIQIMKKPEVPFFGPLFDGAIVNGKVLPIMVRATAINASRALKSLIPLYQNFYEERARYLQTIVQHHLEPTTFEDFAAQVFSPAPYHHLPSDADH
Chain of UniProt O75880 (O75880 whole entry, looked up): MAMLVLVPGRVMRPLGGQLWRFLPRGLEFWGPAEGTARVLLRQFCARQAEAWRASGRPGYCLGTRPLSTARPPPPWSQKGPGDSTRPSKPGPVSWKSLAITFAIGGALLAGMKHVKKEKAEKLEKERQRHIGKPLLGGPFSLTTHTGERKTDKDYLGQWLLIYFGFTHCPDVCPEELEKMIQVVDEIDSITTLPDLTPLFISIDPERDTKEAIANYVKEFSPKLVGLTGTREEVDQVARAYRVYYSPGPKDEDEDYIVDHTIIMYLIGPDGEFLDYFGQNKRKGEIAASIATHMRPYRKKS
Chain of UniProt O75446 (O75446 whole entry, looked up): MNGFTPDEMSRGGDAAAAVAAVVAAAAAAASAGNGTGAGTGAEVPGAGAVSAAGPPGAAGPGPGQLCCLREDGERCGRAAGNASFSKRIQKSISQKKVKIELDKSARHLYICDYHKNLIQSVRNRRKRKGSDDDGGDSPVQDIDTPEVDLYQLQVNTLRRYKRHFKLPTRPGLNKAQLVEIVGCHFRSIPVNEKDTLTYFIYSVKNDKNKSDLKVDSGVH

Target	log2 fold change [1]	log2 fold change [2]	log2 fold change [3]	log2 fold change [4]	log2 fold change [5]
RIOK1 (UniProt Q9BRS2)	-0.026	-0.031	-0.003	-0.006	-0.015
RPL36AL (UniProt Q969Q0)	0.074	-0.049	-0.03	0.274	0.015
RTN4IP1 (UniProt Q8WWV3)	0.028	-0.005	0.027	-0.119	0.076
SAR1B (UniProt Q9Y6B6)	-0.006	-0.007	-0.01	-0.068	0.052
RPAP1 (UniProt Q9BWH6)	-0.006	0.018	0.015	-0.038	0.028
SEC13 isoform 3 (UniProt P55735)	0.022	-0.013	-0.001	-0.029	0.191
RAPGEF2, A0A2R8YGD3	-0.043	0.021	-0.046	-0.003	-0.32 (active)
SCAF1 (UniProt Q9H7N4)	0.112	-0.492 (active)	0.002	-0.007	0.019
RBM42 (UniProt Q9BTD8)	-0.014	-0.003	0.107	0.103	-0.006
SEH1L isoform 1 (UniProt Q96EE3)	0.016	0.031	-0.045	-0.041	-0.028
RMC1 (UniProt Q96DM3)	-0.013	0.018	-0.052	0.05	0.007
RCAN1 (UniProt P53805)	0.141	-0.074	-0.063	-0.026	0.026
RFC5 (UniProt P40937)	-0.024	0.018	0.041	0.034	0.027
RNF181 (UniProt Q9P0P0)	0.03	-0.145	-0.031	0.022	0.066
SAP30 (UniProt O75446)	0.029	-0.029	0.009	0.014	-0.026
RBM23 isoform 2 (UniProt Q86U06)	-0.118	-0.084	0.06	0.011	-0.002
RPN2 (UniProt P04844)	-0.001	-0.01	0.01	-0.008	-0.009
RPS18 (UniProt P62269)	-0.009	0.046	0.024	-0.003	-0.075
RPTOR (UniProt Q8N122)	0.015	-0.024	0.035	-0.008	0.04
RFC2 (UniProt P35250)	-0.009	0.006	-0.008	0.043	-0.033
QRSL1 (UniProt Q9H0R6)	-0.005	-0.056	-0.101	0.041	0.094
RHOA (UniProt P61586)	0.177	0.06	0.038	0.02	0.07
RBM4 (UniProt Q9BWF3)	0	0.016	0.022	0.03	-0.007
RSU1 (UniProt Q15404)	0.056	0.004	-0.004	-0.017	0.157
RCOR1 (UniProt Q9UKL0)	-0.034	0.03	-0.003	-0.023	0.494 (active)
RPS26P11 (UniProt Q5JNZ5)	-0.001	0.031	0.05	-0.033	-0.31 (active)
RNF168 (UniProt Q8IYW5)	-0.008	-0.052	0.017	0.061	-0.068

Target	log2 fold change [1]	log2 fold change [2]	log2 fold change [3]	log2 fold change [4]	log2 fold change [5]
SEC24D isoform 2 (UniProt O94855)	-0.003	0.006	-0.016	0.033	0.009
RPL27 (UniProt P61353)	0.034	0.031	0.003	0.008	0.101
RAB8B (UniProt Q92930)	-0.067	0.013	-0.041	-0.012	0.146
REXO4 (UniProt Q9GZR2)	0.009	-0.003	0.029	0.051	0.138
RASA3 (UniProt Q14644)	-0.066	0.149	0.078	0.078	0.047
RRAGA (UniProt Q7L523)	0.024	-0.039	0.01	-0.045	-0.036
RIOK2 (UniProt Q9BVS4)	0.002	-0.018	0.009	-0.023	-0.022
SCO1 (UniProt O75880)	-0.021	0.017	0	0.136	-0.027
RDH10 (UniProt Q8IZV5)	0.147	0.018	0.006	-0.051	-0.06
RALGAPA1 isoform 6 (UniProt Q6GYQ0)	-0.041	-0.072	0.006	-0.063	-0.178
RPS9 (UniProt P46781)	0.003	0.038	-0.007	0.1	0.124
RPL8 (UniProt P62917)	-0.012	-0.036	-0.031	0.066	0.032
RANBP6 (UniProt O60518)	0.013	-0.047	0.046	0.074	0.005
RABL3 (UniProt Q5HYI8)	-0.044	-0.021	0.004	0.017	0.03
REEP6 (UniProt Q96HR9)	0.038	-0.081	0.005	-0.107	-0.181
RPS29 (UniProt P62273)	0.047	-0.055	-0.071	0.328	0.398
SELENOK (UniProt Q9Y6D0)	0.061	-0.074	-0.05	-0.181	-0.311
RDX (UniProt P35241)	-0.029	-0.036	0.003	0.025	0.148
RRM1 (UniProt P23921)	0.014	0.028	0.042	0.028	0.004
RTTN (UniProt Q86VV8)	0.089	-0.033	-0.289	0.046	0.024
SAMD4A (UniProt Q9UPU9)	0.114	0.086	-0.01	-0.079	-0.03
RNF213, A0A0A0MTC1	-0.02	-0.007	0.069	0.004	0.045
RETSAT (UniProt Q6NUM9)	0.103	-0.037	0.148	-0.145	-0.015
RIC1 (UniProt Q4ADV7)	-0.086	0.186	0	0.081	0.138
SCD (UniProt O00767)	-0.016	-0.007	0.103	-0.179	-0.184
RNF123 (UniProt Q5XPI4)	-0.019	-0.024	0.019	0.005	0.047

From the supplement of paper PMC10849652
